{"source": "PubChem BioAssay", "key": {"[1]": {"tested_on": "XIP peptide (Xip251-270) binding", "experiment": "small-molecule binders of XIP peptide, primary screen, biochemical, small-molecule microarray, fluorescence 635/667 nm, 0.1 µg/mL protein (AID 1182)", "settings": "fluorescent protein binding, 635 nm, higher = more signal, called active from +8 up or from −8 down"}, "[2]": {"tested_on": "XIP peptide (Xip251-270)", "experiment": "small-molecule binders of XIP peptide, primary screen, biochemical, small-molecule microarray, fluorescence 635/667 nm, 0.5 µg/mL protein (AID 1183)", "settings": "small-molecule microarray binding, fluorescence 635 nm; higher = more signal"}, "[3]": {"experiment": "Plasmodium falciparum growth inhibition, primary screen, strain 3D7, DAPI fluorescence, 100 nL (AID 1184);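 further: parasites grown inside human red blood cells in medium with human serum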", "settings": "P. falciparum 3D7 growth, 3 d, higher = more signal"}, "[4]": {"molecular_target": "Homeobox protein Hox-A13 (Mus musculus) (UniProt Q62424)", "sequence (Q62424 whole entry, looked up)": "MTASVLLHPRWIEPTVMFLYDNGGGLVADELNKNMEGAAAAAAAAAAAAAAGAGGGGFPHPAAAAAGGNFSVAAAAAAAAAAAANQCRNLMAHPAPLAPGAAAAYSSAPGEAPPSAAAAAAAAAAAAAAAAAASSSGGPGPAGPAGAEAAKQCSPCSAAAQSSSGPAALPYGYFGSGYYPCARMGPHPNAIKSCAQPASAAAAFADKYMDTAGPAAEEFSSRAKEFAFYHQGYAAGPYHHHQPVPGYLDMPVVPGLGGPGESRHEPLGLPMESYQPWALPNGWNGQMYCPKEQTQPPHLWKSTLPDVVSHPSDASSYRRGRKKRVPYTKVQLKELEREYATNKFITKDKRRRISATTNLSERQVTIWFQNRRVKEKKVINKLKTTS", "experiment": "inhibitors of HoxA13-DNA binding, primary screen, biochemical, fluorescence polarization, labeled oligonucleotide (AID 1185)", "settings": "15 min, higher = more signal, called active from +8 up or from −8 down"}}, "note": "Activity calls are given as the source filed them.", "data": [{"smiles": "CCN1C(=O)[C@H]2[C@H]3[C@H](O)[C@H](O)CC(=NOC[C@H]4O[C@H](c5ccccc5)C=C[C@@H]4Oc4ccc(OC)cc4)[C@@H]3CC[C@H]2C1=O", "values": [{"measurement": "composite z-score", "setting": "[1]", "value": "0.432 (inactive)"}, {"measurement": "composite z-score", "setting": "[2]", "value": 0.704}, {"measurement": "z-score", "setting": "[3]", "value": 0.188}, {"measurement": "z-score", "setting": "[4]", "value": "-10.8 (active)"}]}, {"smiles": "CCN1C(=O)[C@H]2[C@H]3[C@H](O)[C@H](O)CC(=O)[C@H]3CC[C@H]2C1=O", "values": [{"measurement": "composite z-score", "setting": "[1]", "value": "0.809 (inactive)"}, {"measurement": "composite z-score", "setting": "[2]", "value": 0.453}, {"measurement": "z-score", "setting": "[3]", "value": 1.05}, {"measurement": "z-score", "setting": "[4]", "value": "0.0412 (inactive)"}]}, {"smiles": "CC(C)CON=C1C[C@@H](O)[C@@H](O)[C@@H]2[C@@H]3C(=O)N(C4CCCCC4)C(=O)[C@@H]3CC[C@@H]12", "values": [{"measurement": "composite z-score", "setting": "[1]", "value": "0.376 (inactive)"}, {"measurement": "composite z-score", "setting": "[2]", "value": 0.0112}, {"measurement": "z-score", "setting": "[3]", "value": -0.398}, {"measurement": "z-score", "setting": "[4]", "value": "-4.41 (inactive)"}]}, {"smiles": "COC(=O)CC=C[C@@H](C)[C@@H](C=NOCC[C@@H]1C=C[C@H](OC(C)=O)[C@@H](COC(C)=O)O1)NS(=O)(=O)c1ccc(C)cc1", "values": [{"measurement": "composite z-score", "setting": "[1]", "value": "0.412 (inactive)"}, {"measurement": "composite z-score", "setting": "[2]", "value": 0.303}, {"measurement": "z-score", "setting": "[3]", "value": 0.0783}, {"measurement": "z-score", "setting": "[4]", "value": "-5.32 (inactive)"}]}, {"smiles": "COC(=O)[C@H](C)NC(=O)CCC1CC(OC(=O)NCc2ccc3c(c2)OCO3)CC2(CCCC(COC(=O)NCc3cccc(C(F)(F)F)c3)O2)O1", "note": "(stereo not given in full)", "values": [{"measurement": "composite z-score", "setting": "[1]", "value": "0.2 (inactive)"}, {"measurement": "composite z-score", "setting": "[2]", "value": 0.717}, {"measurement": "z-score", "setting": "[3]", "value": -2.06}, {"measurement": "z-score", "setting": "[4]", "value": "-5.57 (inactive)"}]}, {"smiles": "Cc1cc2c(nc1C)CCCCN2CC(C)ON=C[C@@H](C)[C@H](OCc1ccccc1)C(C)C", "note": "(stereo not given in full)", "values": [{"measurement": "composite z-score", "setting": "[1]", "value": "-0.398 (inactive)"}, {"measurement": "composite z-score", "setting": "[2]", "value": -0.0948}, {"measurement": "z-score", "setting": "[3]", "value": -0.109}, {"measurement": "z-score", "setting": "[4]", "value": "-3.66 (inactive)"}]}, {"smiles": "CC(C)CCN1CCc2nc(COc3ccccc3)c3c(c2C1)CO[C@@H](C)C3", "values": [{"measurement": "composite z-score", "setting": "[1]", "value": "0.0821 (inactive)"}, {"measurement": "composite z-score", "setting": "[2]", "value": 0.143}, {"measurement": "z-score", "setting": "[3]", "value": 0.329}, {"measurement": "z-score", "setting": "[4]", "value": "-5.02 (inactive)"}]}, {"smiles": "CCCCc1nc2c(c3c1C[C@H](C)OC3)CN(CCOc1ccccc1)CC2", "values": [{"measurement": "composite z-score", "setting": "[1]", "value": "1.4 (inactive)"}, {"measurement": "composite z-score", "setting": "[2]", "value": 0.566}, {"measurement": "z-score", "setting": "[3]", "value": 0.964}, {"measurement": "z-score", "setting": "[4]", "value": "-4.81 (inactive)"}]}, {"smiles": "CC(C)CON=C1C[C@@H](O)[C@@H](O)[C@@H]2[C@@H]3C(=O)N(Cc4ccc5c(c4)OCO5)C(=O)[C@@H]3CC[C@H]12", "values": [{"measurement": "composite z-score", "setting": "[1]", "value": "0.798 (inactive)"}, {"measurement": "composite z-score", "setting": "[2]", "value": 0.202}, {"measurement": "z-score", "setting": "[3]", "value": -0.613}, {"measurement": "z-score", "setting": "[4]", "value": "-3.41 (inactive)"}]}, {"smiles": "CCOC(=O)NN=C1C[C@@H](O)[C@@H](O)[C@@H]2[C@@H]3C(=O)N(c4cccc(Oc5ccccc5)c4)C(=O)[C@@H]3CC[C@@H]12", "values": [{"measurement": "composite z-score", "setting": "[1]", "value": "0.187 (inactive)"}, {"measurement": "composite z-score", "setting": "[2]", "value": 0.651}, {"measurement": "z-score", "setting": "[3]", "value": -0.512}, {"measurement": "z-score", "setting": "[4]", "value": "-4.18 (inactive)"}]}, {"smiles": "CCOC(=O)CCN1C(=O)[C@H]2[C@H]3[C@H](O)[C@H](O)CC(=NOCC(C)C)[C@H]3CC[C@H]2C1=O", "values": [{"measurement": "composite z-score", "setting": "[1]", "value": "0.289 (inactive)"}, {"measurement": "composite z-score", "setting": "[2]", "value": 0.158}, {"measurement": "z-score", "setting": "[3]", "value": 1.2}, {"measurement": "z-score", "setting": "[4]", "value": "0.737 (inactive)"}]}, {"smiles": "CCOC(=O)NN=C1C[C@@H](O)[C@@H](O)[C@@H]2[C@@H]3C(=O)N(c4cccc(Oc5ccccc5)c4)C(=O)[C@@H]3CC[C@H]12", "values": [{"measurement": "composite z-score", "setting": "[1]", "value": "0.389 (inactive)"}, {"measurement": "composite z-score", "setting": "[2]", "value": 0.0776}, {"measurement": "z-score", "setting": "[3]", "value": 0.275}, {"measurement": "z-score", "setting": "[4]", "value": "1.22 (inactive)"}]}, {"smiles": "CSCC[C@@H]1NC(=O)CC=C[C@@H](C)COC(=O)[C@@H](C)COC1=O", "values": [{"measurement": "composite z-score", "setting": "[1]", "value": "-0.082 (inactive)"}, {"measurement": "composite z-score", "setting": "[2]", "value": -0.318}, {"measurement": "z-score", "setting": "[3]", "value": -0.866}, {"measurement": "z-score", "setting": "[4]", "value": "0.572 (inactive)"}]}, {"smiles": "COC(=O)[C@@H]1CC[C@H](C)[C@@H](c2ccc(C)cc2)N1C(=O)c1ccc(C=NOCC[C@@H]2C=C[C@H](OC(C)=O)[C@@H](COC(C)=O)O2)cc1", "values": [{"measurement": "composite z-score", "setting": "[1]", "value": "-0.425 (inactive)"}, {"measurement": "composite z-score", "setting": "[2]", "value": 0.484}, {"measurement": "z-score", "setting": "[3]", "value": -0.316}, {"measurement": "z-score", "setting": "[4]", "value": "-5.26 (inactive)"}]}, {"smiles": "COC(=O)[C@@H]1CC[C@H](C)[C@@H](c2ccc(C)cc2)N1C(=O)c1ccc(C=NO[C@H](C)c2cn([C@H](CO)Cc3ccccc3)nn2)cc1", "values": [{"measurement": "composite z-score", "setting": "[1]", "value": "-0.402 (inactive)"}, {"measurement": "composite z-score", "setting": "[2]", "value": 0.658}, {"measurement": "z-score", "setting": "[3]", "value": -1.76}, {"measurement": "z-score", "setting": "[4]", "value": "-5.94 (inactive)"}]}, {"smiles": "CCC=CCCC(OC(=O)c1ccc(Br)cc1)C1=CCCCC1=O", "note": "(stereo not given)", "values": [{"measurement": "composite z-score", "setting": "[1]", "value": "0.84 (inactive)"}, {"measurement": "composite z-score", "setting": "[2]", "value": 0.49}, {"measurement": "z-score", "setting": "[3]", "value": -0.713}, {"measurement": "z-score", "setting": "[4]", "value": "-3.22 (inactive)"}]}, {"smiles": "COC(=O)[C@H]1[C@@H](O)[C@@]2(O)c3ccccc3O[C@@]2(c2ccccc2)[C@@H]1c1ccccc1", "values": [{"measurement": "composite z-score", "setting": "[1]", "value": "-0.759 (inactive)"}, {"measurement": "composite z-score", "setting": "[2]", "value": -0.028}, {"measurement": "z-score", "setting": "[3]", "value": -1.87}, {"measurement": "z-score", "setting": "[4]", "value": "-1.51 (inactive)"}]}, {"smiles": "O=C1[C@H]2[C@H]3[C@H](O)[C@H](O)CC(=NO[C@@H]4O[C@H](CO)[C@@H](O)[C@H](O)[C@H]4O)[C@H]3CC[C@H]2C(=O)N1c1cccc(Oc2ccccc2)c1", "values": [{"measurement": "composite z-score", "setting": "[1]", "value": "-0.373 (inactive)"}, {"measurement": "composite z-score", "setting": "[2]", "value": 0.538}, {"measurement": "z-score", "setting": "[3]", "value": -0.418}, {"measurement": "z-score", "setting": "[4]", "value": "-1.68 (inactive)"}]}, {"smiles": "O=C1[C@H]2[C@H]3[C@H](O)[C@H](O)CC(=NOC[C@@H](O)COCc4ccco4)[C@H]3CC[C@H]2C(=O)N1c1ccc(F)cc1F", "values": [{"measurement": "composite z-score", "setting": "[1]", "value": "-0.774 (inactive)"}, {"measurement": "composite z-score", "setting": "[2]", "value": 0.415}, {"measurement": "z-score", "setting": "[3]", "value": -0.644}, {"measurement": "z-score", "setting": "[4]", "value": "0.794 (inactive)"}]}, {"smiles": "O=C(NN=C1C[C@@H](O)[C@@H](O)[C@@H]2[C@@H]3C(=O)N(C[C@@H]4CCCO4)C(=O)[C@@H]3CC[C@H]12)OCc1ccccc1", "values": [{"measurement": "composite z-score", "setting": "[1]", "value": "-0.526 (inactive)"}, {"measurement": "composite z-score", "setting": "[2]", "value": -0.314}, {"measurement": "z-score", "setting": "[3]", "value": 0.0837}, {"measurement": "z-score", "setting": "[4]", "value": "0.901 (inactive)"}]}]}
